Assay outcomes: PubChem, National Center for Advancing Translational Sciences (NCATS)
Shown are actives, neighbours in structure and some others; about 21% of the full set was active somewhere.
Pf growth 48h = P. falciparum growth inhibition at 48 hours (one generation) | 310,000 tested, 5.9% active | Potency, µM (series often up to 28.7 µM), actives largely listed as inhibitors | AID 504832 | P. falciparum luciferase growth in erythrocytes, 48 h; active = well fitted inhibition curve with a large enough effect; inconclusive = small, poorly fitted or top-dose-only effect, or another doubt; inactive = no such curve, though single readings can be large or run the other way
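Luciferase-expressing parasites in RBCs, 2% Hct / 0.1% parasitemia final; RPMI 1640 + 0.5% Albumax; 37 C, 5% CO2, one generation; luminescence read-out, lower signal = inhibition.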
NS1 function inh = influenza NS1 inhibition | Potency, µM (top dose mostly 46.1 µM) | 270,000 tested, 0.4% active; also: actives are rising curves; nearly all actives have a fitted effect of over 50% in size
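Growth recovery, yeast-based: influenza A NS1 expressed in S. cerevisiae causes slow growth, and suppressors are detected by OD600. The parent strain without NS1 is used as positive control.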
Cycloheximide cs = counter-screen for Shiga toxin inhibitors: cycloheximide protein synthesis inhibition | cell reporter, cycloheximide protein synthesis inhibition counterscreen | max response, % | 300,000 tested, 12% active; in the data active = max response mostly above about 13%, no sharp cut-off; inactive = mostly below about 14%; also: read at 38.3 µM for the half of the compounds with a filed dose
Pf growth 96h = inhibits malaria parasite growth, 96 h; P. falciparum luciferase reporter growth, 96 h; Potency, µM (series often up to 28.7 µM), usual class: inhibitors; 320,000 tested, 6.9% active; AID 504834; active = well fitted inhibition curve with a large enough effect; inconclusive = small, poorly fitted or top-dose-only effect, or another doubt; inactive = no such curve, though single readings can be large or run the other way
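Luminescence readout: decreased luciferase signal marks inhibited growth of reporter-expressing P. falciparum in infected red cells (2% hematocrit, 0.05% parasitemia final), exposed to compound two generations (96 h, 37 C, 5% CO2).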
Shiga toxin inh = Shiga toxin inhibition | Vero cells, Shiga toxin protein synthesis inhibition reporter | inhibition, % at 38.7 µM | 290,000 tested, 9.2% active | AID 2315; in the data active = inhibition mostly above about 28%, no sharp cut-off; inactive = mostly below about 43%
SARS PLpro yeast = SARS-CoV PLP inhibition in yeast; S. cerevisiae expressing SARS-CoV PLpro, growth rescue; Potency, µM (doses to about 32.9 µM), usual class: activators; 330,000 tested, 0.19% active; AID 485353; also: nearly all actives have a fitted effect of over 55% in size
Numbers stand for hits; – = inactive; ? = inconclusive; · = no result given; [ ] = remark or other dose. Unless noted, calls follow the shape of the full dose curve.

SMILES	Pf growth 48h	NS1 function inh	Cycloheximide cs	Pf growth 96h	Shiga toxin inh	SARS PLpro yeast
CCOc1ccc(NC(=O)CSc2nnc(-c3cc(C)[nH]n3)n2N)cc1	?	–	–	?	–	–
COc1ccc(C(=O)CSc2nc3c(c(=O)n(C)c(=O)n3C)n2C)cc1	–	?	–	–	–	–
Brc1ccc(-c2nc(-c3cccnc3)no2)o1	–	–	69	?	111	–
Cc1ccc(O)c(C(=O)CC(=O)c2ccccc2Cl)c1	14.7µM	–	37.7	–	81.3	–
CCOc1ccc(NC(=O)c2cn(-c3ccc(OCC)cc3)c(=O)c3cc(OC)c(OC)cc23)cc1	?	–	–	3.29µM	–	–
CCCn1nnc(NC(=O)c2cccc(OCC)c2)n1	–	–	45	·	130	–
O=C(COc1ccc(S(=O)(=O)N2CCOCC2)cc1)Nc1ccccc1C(F)(F)F	·	–	–	–	–	–
Cc1cc(CN2CCN(CC(=O)Nc3cc(Cl)ccc3-n3cncn3)CC2)no1	2.08µM	·	·	2.08µM	·	–
CCOC(=O)c1[nH]c(C)c(C(=O)N2CCN(c3cccc(Cl)c3)CC2)c1C	10µM	–	–	–	–	–
CCOc1ccc(-n2c(SCC(=O)N3CCC(C(=O)O)CC3)nc3ccccc3c2=O)cc1	–	–	–	–	–	–
O=C(N/N=C/c1cccnc1)c1ccccc1	–	–	25	?	59	–
COc1cccc(C2=NN(C(=O)c3ccco3)C(O)(C(F)(F)F)C2)c1 (configuration not stated)	4.15µM	–	–	–	–	–
COc1cccc(N2CCN(CC(=O)Nc3nc4c(s3)CC(C)CC4)CC2)c1 (configuration not stated)	–	–	–	?	–	–
O=C(CSc1ccc2c(c1)OCCO2)Nc1ccc(N2CCOCC2)cc1	–	·	–	–	–	–
CC[C@H](C)[C@H](NC(=O)[C@H](Cc1ccc(O)cc1)NC(=O)[C@H](Cc1cnc[nH]1)NC(=O)[C@H](CCCNC(=N)N)NC(=O)[C@H](CC(C)C)NC(=O)[C@H](C)NC(=O)[C@@H](N)CO)C(=O)N[C@@H](CC(N)=O)C(=O)N[C@@H](CC(C)C)C(=O)N[C@H](C(=O)N[C@H](C(=O)N[C@@H](CCCNC(=N)N)C(=O)N[C@@H](CCC(N)=O)C(=O)N[C@@H](CCCNC(=N)N)C(=O)N[C@@H](Cc1ccc(O)cc1)C(N)=O)[C@@H](C)O)[C@@H](C)CC	·	·	–	·	–	·
CC(C)(C)n1nc2c(c1NC(=O)c1cc3ccccc3o1)CS(=O)(=O)C2	–	·	–	–	–	–
O=C(Cn1cnc2ccccc21)NC(c1ccccc1)c1ccccc1	4.1µM	–	–	3.7µM	–	–
Cc1ccc(Nc2nc(NCC3CCCO3)nc(N)c2[N+](=O)[O-])cc1 (configuration not stated)	–	–	–	12µM	–	–
O=C(Nc1ccc2c(c1)OCCO2)c1oc2ccccc2c1NC(=O)C1CC1	–	·	–	–	–	–
CCc1ccc(C(=O)OCC(=O)NC2CCCC2)cc1	–	–	30	–	–	–
COc1cccc(C(=O)OCC(=O)Nc2sc3c(c2C(N)=O)CCC3)c1O	–	·	·	?	·	–
O=C(N/C(=C\c1ccccc1)C(=O)N1CCOCC1)c1cccc(Br)c1	?	–	–	7.38µM	–	–
CC(Sc1nc2ccccc2[nH]1)C(=O)O (configuration not stated)	·	–	–	–	–	–
COc1ccc2ccccc2c1C(=O)/C=C\c1ccoc1	–	–	–	?	–	·
CC(C)CC(=O)NC(Nc1ccc([N+](=O)[O-])cc1)C(Cl)(Cl)Cl (configuration not stated)	?	–	–	?	–	–
SMILES	Pf growth 48h	NS1 function inh	Cycloheximide cs	Pf growth 96h	Shiga toxin inh	SARS PLpro yeast
CCC1CCC(C(=O)NC(C(=O)NCCCN2CCCCC2C)C(C)C)CC1 (configuration not stated)	–	·	–	–	–	–
CCCCC(=O)N1C/C=C\C(c2ccc(OC)cc2)N(Cc2ccc(F)cc2)C(=O)C1Cc1ccccc1 (configuration not stated)	·	·	–	·	–	·
COc1ccccc1NC(=O)Nc1ccc2c(c1)CCC2	–	–	52.8	–	65.0	–
CSc1nnc(C2CCN(CC(=O)Nc3ccccc3N3CCOCC3)CC2)n1C(C)C	?	–	–	–	–	–
CCCNC(=O)COC(=O)c1ccccc1C(=O)c1ccc(Cl)c([N+](=O)[O-])c1	?	·	60	–	–	–
N/C(=N\OC(=O)Cc1ccc(Cl)cc1)c1cccnc1	–	–	15	–	–	–
COc1ccc(/C(N)=N/OC(=O)c2ccco2)cc1	–	–	–	–	–	–
CC(C)CCNC(=O)C(C)N(Cc1ccc(F)cc1)C(=O)c1ccc(CN2CCCCC2)o1 (configuration not stated)	–	–	–	–	–	–
O=C(NCc1cccnc1)/C(=C/c1ccccc1)NC(=O)c1ccccc1	–	–	–	–	–	–
COCC(=O)N1CCC(Oc2ccc(C(=O)NCc3cnc(C)cn3)cc2)CC1	–	–	–	?	–	–
COc1ccccc1NC(=O)CSc1nnc(C2CCCCC2)n1-c1ccccc1	?	–	–	?	–	–
CCc1nc2nc(C)cc(Nc3cccc(C(F)(F)F)c3)n2n1	2.1µM	–	–	–	–	–
O=c1cc(CO)oc(C(Nc2ccccn2)c2ccsc2)c1O (configuration not stated)	–	?	–	–	–	–
Cc1cc(C=O)c2c(c1)C=CC1(Oc3ccccc3C(=O)N1C)O2 (configuration not stated)	?	–	–	–	–	–
O=C(NC1CCCC1)C(=O)N(Cc1cccnc1)C(C(=O)NCc1ccco1)c1ccccc1F (configuration not stated)	–	–	–	–	–	–
CCCCC#Cc1cncc(C(=O)N/N=C/c2cccc(OC)c2)c1	?	–	–	–	–	–
Cc1ccsc1C(=O)N1CCCC(CO)(Cc2ccccc2)C1 (configuration not stated)	–	–	21.6	?	–	–
O=C(O)c1ccc(/C=C2\SC(=S)N(Nc3ccccc3)C2=O)cc1	–	–	24	?	80	–
O=C(CSc1nnc(-c2cccc(Br)c2)o1)N1CCOCC1	–	–	–	–	–	–
CCCCNC(=O)C(c1ccc(OCC(=O)OC)c(C(=O)OC)c1)N(CCc1c[nH]c2ccccc12)C(=O)CCCCCN1C(=O)NC(c2ccc(-c3ccccc3)cc2)C(C(=O)OCc2ccccc2)=C1C (configuration not stated)	2.3µM	?	–	2.9µM	–	–
CCCCCC(=O)NC(=S)Nc1ccc(NC(=O)c2ccco2)cc1	?	–	–	?	–	–
CC1(S(=O)(=O)O)CC(=O)c2ccccc2C1=O (configuration not stated)	14.7µM	–	–	1.65µM	–	–
CCCCCCCCCCCCCCCCCCOC[C@H](COP(=O)([O-])OCC[N+](C)(C)C)OC	–	–	·	–	·	·
O=[N+]([O-])c1ccccc1OCC(O)CN1CCN(CC(O)COc2ccccc2[N+](=O)[O-])CC1 (configuration not stated)	?	–	–	–	–	–
COc1cccc(CN2CCN(Cc3nc(-c4cccs4)oc3C)CC2CCO)c1 (configuration not stated)	9.3µM	–	–	?	–	–
SMILES	Pf growth 48h	NS1 function inh	Cycloheximide cs	Pf growth 96h	Shiga toxin inh	SARS PLpro yeast
C/C(=N\Nc1nc(C)cc(-c2ccccc2)n1)c1ccccc1	?	–	17	–	–	–
CC(=O)c1cc(CN2CCN(C3CCN(C(C)C)CC3)C(CCO)C2)cs1 (configuration not stated)	–	–	–	?	–	–
CCOc1cc(/C=C2\SC(=S)N(Nc3ccccc3)C2=O)ccc1O	–	–	55	–	62	–
COc1cc2cc(C(=O)N3CCN(Cc4ccc5c(c4)OCO5)CC3)c(=O)oc2cc1OC	–	–	–	–	–	–
O=C(N/N=C/c1ccc(F)cc1)c1cc(-c2ccc3c(c2)OCO3)n[nH]1	–	–	–	–	–	–
COC(=O)CSc1nc(NC(C)C)nc(N(C)C)n1	–	·	–	–	–	–
